Measurements reported in PubChem BioAssay.
Inconclusive results are not listed. Active and inactive are the calls of the source.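 Rule for the calls, unless noted: active = GFP signal, as percent of the solvent control, above the screen mean plus 3 SD, about 149; inconclusive = no reading because the compound's own fluorescence upset strain identification; inactive = the rest.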

Legend:
[1] = rapamycin-like changes in RPL19A-GFP expression – cell-based, S. cerevisiae, multiplex flow cytometry, primary screen (AID 1862; in the data active = percent of DMSO control GFP below about 86%;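 note: lower values mimic rapamycin by blocking the RPL19A rise seen in DMSO cells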); settings: S. cerevisiae RPL19A-GFP strain, flow cytometry fluorescence, 3 h; at 10 µM; stronger effect = lower value
[2] = TOR pathway GLN3 branch reporter MEP2-GFP changes – S. cerevisiae, multiplex flow cytometry, primary screen (AID 1867;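 active = GFP response, as percent of the DMSO control, above the screen-wide mean plus 3 SD, about 139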;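 note: median GFP channel fluorescence of barcode-gated MEP2-GFP cells measured by flow cytometry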); settings: S. cerevisiae MEP2-GFP strain, 3 h, at 10 µM, stronger effect = higher value, 100% means same as DMSO wells
[3] = TOR pathway RTG branch CIT2 reporter changes – S. cerevisiae, GFP fusion, multiplex flow cytometry, primary screen (AID 1870;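 active = percent response above a set limit, the screen-wide mean plus 3 SD, cut at about 130% in these data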;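 note: barcoded CIT2-GFP strain pooled with four other GFP strains with rapamycin as positive control; median GFP fluorescence per well over plate mean of DMSO wells so 100% = DMSO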); settings: S. cerevisiae CIT2-GFP expression, 3 h, at 10 µM, stronger effect = higher value
[4] = TOR pathway LAP4-GFP level changes – S. cerevisiae, multiplex flow cytometry, primary screen (AID 1873); settings: S. cerevisiae LAP4-GFP expression, 3 h, at 10 µM, stronger effect = higher value
[5] = yeast AGP1-GFP level changes, GLN3 branch – cell-based, multiplex flow cytometry, S. cerevisiae, primary screen (AID 1887;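 active = GFP signal above the screen-wide mean plus 3 SD, that is over about 124.5% of the solvent control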;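 note: AGP1-GFP fusion strain of S. cerevisiae within a five-strain barcoded multiplex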); settings: 3 h, at 10 µM, stronger effect = higher value
[6] = reduced mouse 2C T cell binding to pMHC/ICAM-1 vesicles – MLPCN validation set, flow cytometry, LFA-1/ICAM-1 modulator project, pilot screen (AID 2523;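 active = response below a set limit, under 55% cells CD8-positive and vesicle-bound, and CD8 cells' 90th-percentile brightness under 279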;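 for vesicle binding response: mean PE anti-B7-1 fluorescence of CD8+ cells relative to row control; 100% = QL9-loaded vesicles with DMSO vehicle in the same plate row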); settings: 2C mouse CD8+ T cells, at 7 µM, stronger effect = lower value; double positive events: measured here: CD8+/vesicle+ event percentage
[7] = molecular target: Integrin beta-1 (Homo sapiens) + Integrin alpha-4 (Homo sapiens) (UniProt P13612+P05556); assay: alpha4beta1 integrin LIBS antibody binding reduction – U937 cells, HUTS-21 mAb, flow cytometry, validation set, VLA-4 allosteric modulator project, pilot screen (AID 2674;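 active = inhibition above 50%, about 3 SD of the validation set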;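 note: antibody binding induced by the VLA-4 ligand LDV present at three times its Kd; 0% = LDV ligand with antibody and no compound and 100% = antibody without LDV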); settings: HUTS-21 LIBS mAb binding, at 6.7 µM, stronger effect = higher value, binding induced by LDV ligand
[8] = calorie-restriction mimetic ROS inhibitors, yeast – validation compound set, pilot screen (AID 2706;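 active = superoxide response below 65% of plate, a cut near 3 SD across the whole screen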;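 note: yeast exposed to compound for one week at 30 degrees C before staining; 100% = mean of all compound wells on the same plate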); settings: S. cerevisiae aging, superoxide DHE fluorescence; at 10 µM, stronger effect = lower value
[9] = molecular target: Beta-adrenergic receptor kinase 1 (Homo sapiens) (UniProt P25098); assay: GRK2 binders displacing RNA aptamer, biochemical, validation, human GRK2, bead flow cytometry (AID 488806;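 active = aptamer binding inhibition above 30%, about 3 SD of noise from non-fluorescent compounds; inactive = inhibition at or below 30%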); settings: bead-bound GRK2, FAM-aptamer displacement, at 10 µM, stronger effect = higher value
[10] = molecular target: AP-2 complex subunit beta (Homo sapiens) (UniProt P63010); assay: beta-arrestin/AP2 interaction blockers – biochemical, validation set, GST-AP2 beads, flow cytometry, pilot screen (AID 504541;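 active = inhibition above 54%, about 3 SD of non-fluorescent compounds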;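 note: AP2 carries R879A mutation and is captured from E. coli lysate; bead-bound FITC arrestin peptide fluorescence measuring arrestin peptide binding to AP2; 0% = DMSO wells and 100% = excess unlabeled arrestin peptide control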); settings: FITC arrestin peptide, at 10 µM, stronger effect = higher value, AP2 beta2 appendage fragment, R879A mutant
[11] = cytosolic pH regulators acting via V-ATPase – S. cerevisiae, pHLuorin, HTS validation (AID 504600; in the data active = response above about 15%;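 note: plate controls were DMSO for no effect and reference compound for full effect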); settings: V-ATPase proton transport, at 10 µM, stronger effect = higher value
[12] = system: anti-desmoglein-3 scFv antibody binding to human DSG3; assay: blockers of pathogenic pemphigus antibody–desmoglein-3 binding – biochemical, validation compound set, bead-based, flow cytometry, pilot screen (AID 588368;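 active = binding below the plate cutoff, the plate median minus 3 SD, with a reading above zero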;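 note: signal is the median channel fluorescence of bead-bound GFP antibody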); settings: Protein G beads, DSG3-Fc, scFv-GFP binding, at 10 µM, stronger effect = lower value
[13] = Nile Red efflux blockade in pump-expressing yeast – validation compound set, multiplex, phenotypic, pilot screen (AID 588506;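 active = efflux inhibition above 0.42, the validation set average plus 4 SD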;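 note: Nile Red retained in cells so higher fluorescence means more efflux inhibition; 0 = negative control wells and 1 = enniatin B 25 µM full block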); settings: S. cerevisiae pump-expressing triplex, Nile Red efflux flow cytometry; at 10 µM; stronger effect = higher value; the pumps come from Candida albicans
[14] = molecular target: ATP-binding cassette sub-family B member 6 (Homo sapiens) (UniProt Q9NP58); assay: blockers of ABCB6-driven porphyrin uptake – K562-ABCB6 cells, flow cytometry, validation set, pilot screen (AID 588550;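 active = inhibition above the screen-wide mean plus 3 SD, about 51%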;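 note: 0% = DMSO wells and 100% = benzethonium chloride 70 µM positive control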); settings: K562-ABCB6 porphyrin accumulation, 1 h, at 10 µM, stronger effect = higher value
[15] = AML differentiation inducers, ER-HoxA9 marrow cells – cell-based, GFP/MAC1 double positive, flow cytometry, validation set, primary screen (AID 588685;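 active = differentiation response of at least 50%, scaled between solvent and reference control, from cells with both markers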;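 note: compound exposure lasts four days before antibody staining and flow analysis; 0% = DMSO wells and 100% = 5 µM fulvestrant positive control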); settings: stronger effect = higher value, normalized: vehicle 0, fulvestrant 100

Chain of ATP-binding cassette sub-family B member 6 (Homo sapiens) (Q9NP58 whole entry, looked up): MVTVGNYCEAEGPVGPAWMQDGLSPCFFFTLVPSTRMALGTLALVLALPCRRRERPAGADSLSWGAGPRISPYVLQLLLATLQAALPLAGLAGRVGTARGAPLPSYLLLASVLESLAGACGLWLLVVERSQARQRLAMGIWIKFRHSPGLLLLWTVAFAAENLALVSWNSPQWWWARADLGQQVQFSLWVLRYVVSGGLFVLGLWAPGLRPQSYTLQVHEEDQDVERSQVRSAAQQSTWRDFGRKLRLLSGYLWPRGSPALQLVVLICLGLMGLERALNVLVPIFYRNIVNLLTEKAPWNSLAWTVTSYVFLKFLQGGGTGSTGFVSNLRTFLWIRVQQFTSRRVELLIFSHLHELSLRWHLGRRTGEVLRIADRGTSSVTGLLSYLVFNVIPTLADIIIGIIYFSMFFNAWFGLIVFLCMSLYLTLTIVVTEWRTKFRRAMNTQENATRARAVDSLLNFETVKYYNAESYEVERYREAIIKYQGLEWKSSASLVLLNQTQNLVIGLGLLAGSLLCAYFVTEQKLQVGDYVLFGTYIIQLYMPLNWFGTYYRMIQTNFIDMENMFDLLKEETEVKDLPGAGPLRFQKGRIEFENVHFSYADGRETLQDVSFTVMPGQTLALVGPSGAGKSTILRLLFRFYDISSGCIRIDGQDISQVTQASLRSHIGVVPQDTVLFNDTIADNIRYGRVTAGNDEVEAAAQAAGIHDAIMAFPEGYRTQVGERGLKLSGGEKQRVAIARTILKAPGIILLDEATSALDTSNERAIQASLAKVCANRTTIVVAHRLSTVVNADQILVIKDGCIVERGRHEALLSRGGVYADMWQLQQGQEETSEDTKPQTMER
Chain of Beta-adrenergic receptor kinase 1 (Homo sapiens) (P25098 whole entry, looked up): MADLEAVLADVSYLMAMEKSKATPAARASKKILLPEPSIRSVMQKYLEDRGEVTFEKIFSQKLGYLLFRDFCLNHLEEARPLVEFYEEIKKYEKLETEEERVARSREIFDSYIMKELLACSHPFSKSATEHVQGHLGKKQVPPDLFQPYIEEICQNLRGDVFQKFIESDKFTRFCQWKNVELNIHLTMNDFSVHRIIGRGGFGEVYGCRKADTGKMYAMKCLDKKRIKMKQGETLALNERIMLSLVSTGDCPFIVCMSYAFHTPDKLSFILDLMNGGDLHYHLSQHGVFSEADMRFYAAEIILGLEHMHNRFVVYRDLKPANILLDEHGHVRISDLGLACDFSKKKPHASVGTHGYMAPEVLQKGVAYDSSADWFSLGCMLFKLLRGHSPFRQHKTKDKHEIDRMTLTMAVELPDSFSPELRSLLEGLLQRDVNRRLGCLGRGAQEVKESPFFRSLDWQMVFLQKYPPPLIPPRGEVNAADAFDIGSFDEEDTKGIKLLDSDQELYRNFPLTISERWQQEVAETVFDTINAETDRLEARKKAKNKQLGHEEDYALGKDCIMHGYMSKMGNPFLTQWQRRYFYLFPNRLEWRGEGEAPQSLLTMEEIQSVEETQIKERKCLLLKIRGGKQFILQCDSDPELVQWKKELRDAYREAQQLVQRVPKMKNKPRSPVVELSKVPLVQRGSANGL
Chain of Integrin beta-1 (Homo sapiens) + Integrin alpha-4 (Homo sapiens) (P05556 whole entry, looked up): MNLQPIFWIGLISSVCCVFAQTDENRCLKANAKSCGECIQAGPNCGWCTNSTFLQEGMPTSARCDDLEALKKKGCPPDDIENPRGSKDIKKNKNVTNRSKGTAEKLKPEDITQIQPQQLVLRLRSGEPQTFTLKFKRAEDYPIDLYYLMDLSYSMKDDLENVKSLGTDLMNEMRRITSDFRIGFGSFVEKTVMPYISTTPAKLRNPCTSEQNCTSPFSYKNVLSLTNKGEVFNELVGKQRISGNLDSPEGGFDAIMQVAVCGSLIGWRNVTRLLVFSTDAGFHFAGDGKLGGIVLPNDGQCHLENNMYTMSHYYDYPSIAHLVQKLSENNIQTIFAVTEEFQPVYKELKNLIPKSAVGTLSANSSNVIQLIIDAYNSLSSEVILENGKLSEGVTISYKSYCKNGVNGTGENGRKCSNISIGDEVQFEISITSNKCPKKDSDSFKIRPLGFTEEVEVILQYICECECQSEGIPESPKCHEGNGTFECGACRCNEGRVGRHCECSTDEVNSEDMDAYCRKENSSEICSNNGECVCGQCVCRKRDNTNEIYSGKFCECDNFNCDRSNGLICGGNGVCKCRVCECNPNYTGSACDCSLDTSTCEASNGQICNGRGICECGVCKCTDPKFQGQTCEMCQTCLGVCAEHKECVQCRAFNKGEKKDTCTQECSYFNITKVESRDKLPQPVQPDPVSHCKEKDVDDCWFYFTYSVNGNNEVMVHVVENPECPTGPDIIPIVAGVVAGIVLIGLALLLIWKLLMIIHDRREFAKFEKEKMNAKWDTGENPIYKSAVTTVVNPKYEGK
Chain of Integrin beta-1 (Homo sapiens) + Integrin alpha-4 (Homo sapiens) (P13612 whole entry, looked up): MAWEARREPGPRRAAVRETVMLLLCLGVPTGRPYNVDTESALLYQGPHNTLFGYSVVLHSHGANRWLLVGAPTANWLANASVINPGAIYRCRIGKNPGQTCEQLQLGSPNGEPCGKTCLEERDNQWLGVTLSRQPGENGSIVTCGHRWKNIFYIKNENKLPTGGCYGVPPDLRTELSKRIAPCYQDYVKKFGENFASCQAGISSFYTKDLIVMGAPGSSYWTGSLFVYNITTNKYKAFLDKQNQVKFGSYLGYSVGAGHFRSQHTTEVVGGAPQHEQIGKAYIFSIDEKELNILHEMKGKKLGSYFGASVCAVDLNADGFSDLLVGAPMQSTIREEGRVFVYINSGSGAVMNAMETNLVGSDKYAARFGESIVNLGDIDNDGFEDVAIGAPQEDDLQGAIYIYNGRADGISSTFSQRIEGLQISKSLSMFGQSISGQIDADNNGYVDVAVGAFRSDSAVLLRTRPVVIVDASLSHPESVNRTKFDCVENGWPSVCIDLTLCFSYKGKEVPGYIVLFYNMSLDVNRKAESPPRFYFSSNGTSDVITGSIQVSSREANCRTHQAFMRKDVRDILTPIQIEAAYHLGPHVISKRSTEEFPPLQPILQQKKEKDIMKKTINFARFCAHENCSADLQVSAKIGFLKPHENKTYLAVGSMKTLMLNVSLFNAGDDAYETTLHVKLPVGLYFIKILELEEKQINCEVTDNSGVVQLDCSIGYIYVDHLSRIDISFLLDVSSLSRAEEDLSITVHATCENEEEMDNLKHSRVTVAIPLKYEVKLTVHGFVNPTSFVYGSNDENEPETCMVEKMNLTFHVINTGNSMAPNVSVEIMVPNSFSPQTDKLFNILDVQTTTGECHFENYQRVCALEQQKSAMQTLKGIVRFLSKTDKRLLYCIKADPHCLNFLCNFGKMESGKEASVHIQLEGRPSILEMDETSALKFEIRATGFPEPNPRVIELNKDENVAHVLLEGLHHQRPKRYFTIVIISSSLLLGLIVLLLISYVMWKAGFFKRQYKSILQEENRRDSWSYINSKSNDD
Chain of AP-2 complex subunit beta (Homo sapiens) (P63010 whole entry, looked up, the tested form may be a part, one chain of several): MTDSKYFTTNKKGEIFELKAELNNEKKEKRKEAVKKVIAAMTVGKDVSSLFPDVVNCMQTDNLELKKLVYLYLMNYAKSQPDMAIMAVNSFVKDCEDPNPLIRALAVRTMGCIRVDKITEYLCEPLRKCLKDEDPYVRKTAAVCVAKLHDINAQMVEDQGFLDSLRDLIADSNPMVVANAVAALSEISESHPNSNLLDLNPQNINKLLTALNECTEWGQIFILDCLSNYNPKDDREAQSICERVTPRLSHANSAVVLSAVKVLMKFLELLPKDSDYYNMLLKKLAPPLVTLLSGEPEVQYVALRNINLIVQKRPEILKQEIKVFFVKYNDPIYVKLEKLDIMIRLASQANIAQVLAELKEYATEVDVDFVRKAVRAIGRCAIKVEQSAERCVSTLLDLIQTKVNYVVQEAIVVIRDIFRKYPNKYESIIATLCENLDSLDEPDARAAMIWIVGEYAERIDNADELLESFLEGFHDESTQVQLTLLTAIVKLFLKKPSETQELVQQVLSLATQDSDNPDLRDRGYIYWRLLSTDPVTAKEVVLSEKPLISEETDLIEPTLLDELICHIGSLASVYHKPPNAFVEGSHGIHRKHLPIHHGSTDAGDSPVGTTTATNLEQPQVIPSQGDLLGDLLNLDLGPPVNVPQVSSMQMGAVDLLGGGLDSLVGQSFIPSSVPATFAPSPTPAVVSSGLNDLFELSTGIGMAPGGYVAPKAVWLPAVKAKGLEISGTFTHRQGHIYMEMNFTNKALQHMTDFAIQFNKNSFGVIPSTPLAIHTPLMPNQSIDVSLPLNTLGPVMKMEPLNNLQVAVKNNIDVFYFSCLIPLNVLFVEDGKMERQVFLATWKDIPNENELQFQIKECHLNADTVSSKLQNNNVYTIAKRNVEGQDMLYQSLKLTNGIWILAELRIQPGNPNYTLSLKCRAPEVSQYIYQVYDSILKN

SMILES | percent of DMSO control GFP [1] | GFP response vs DMSO [2] | percent response of DMSO control [3] | GFP response vs DMSO [4] | GFP response, % of DMSO [5] | double positive events [6] [%] | vesicle binding response [6] | inhibition [7] | superoxide response (% of plate) [8] | aptamer binding inhibition [9] | inhibition [10] | response [11] | binding (% of control) [12] | efflux inhibition (fraction of control) [13] | inhibition [14] | differentiation response [15]
C=CCc1ccccc1OCC(O)CNC(C)C (stereo not given) | 103% (inactive) | 107% (inactive) | 104% (inactive) | 108% (inactive) | 118% (inactive) | 61.2 | 209% (inactive) | -11.3% (inactive) | 96.7% (inactive) | -32% (inactive) | -4.94% (inactive) | 0.57% (inactive) | 107% (inactive) | 0.12 (inactive) | -2% (inactive) | -11.9% (inactive)
CN=C1c2cc3cc(OC)ccc3n2CCN1C | 101% (inactive) | 97.9% (inactive) | 102% (inactive) | 93.3% (inactive) | 99% (inactive) | 62 | 177% (inactive) | 11.9% (inactive) | 103% (inactive) | 4% (inactive) | 14.9% (inactive) | -2.85% (inactive) | 98.8% (inactive) | 0.1 (inactive) | 2% (inactive) | 12.7% (inactive)
CC(=O)NCCCCCCNC(C)=O | 106% (inactive) | 92.8% (inactive) | 110% (inactive) | 90.3% (inactive) | 106% (inactive) | 55.5 | 198% (inactive) | 4.42% (inactive) | 85.1% (inactive) | -1% (inactive) | -11.9% (inactive) | 6% (inactive) | 94.1% (inactive) | -0.31 (inactive) | 5% (inactive) | -22.8% (inactive)
O=c1nc2cccc3c2=c(/c1=C(\O)c1ccccc1)c1ccccc1c3=O | 102% (inactive) | 102% (inactive) | 105% (inactive) | 96.4% (inactive) | 99.3% (inactive) | 47.4 | 175% (inactive) | -23.6% (inactive) | 99.9% (inactive) | 8% (inactive) | 17.9% (inactive) | 1.67% (inactive) | 91% (inactive) | -0.16 (inactive) | 9% (inactive) | -6.66% (inactive)
Nc1cccc2c1nnn2C1OC(CO)C(O)C(O)C1O (stereo not given) | 104% (inactive) | 94.8% (inactive) | 102% (inactive) | 85.3% (inactive) | 102% (inactive) | 58 | 192% (inactive) | -3.97% (inactive) | 82.8% (inactive) | 0% (inactive) | -6.04% (inactive) | 4.02% (inactive) | 105% (inactive) | -0.05 (inactive) | 4% (inactive) | -18% (inactive)
Cc1cc(OC(C(=O)O)c2ccccc2)c2c(C)c(Cc3ccccc3)c(=O)oc2c1 (stereo not given) | 103% (inactive) | 98.9% (inactive) | 97.9% (inactive) | 100% (inactive) | 95.1% (inactive) | 54.5 | 160% (inactive) | -3.04% (inactive) | 115% (inactive) | 2% (inactive) | 1.35% (inactive) | 5.52% (inactive) | 95.4% (inactive) | -0.05 (inactive) | 7% (inactive) | -3.43% (inactive)
COc1ccc2[nH]cc(C(=O)CCl)c2c1 | 103% (inactive) | 98.9% (inactive) | 102% (inactive) | 100% (inactive) | 102% (inactive) | 64.8 | 172% (inactive) | -3.04% (inactive) | 101% (inactive) | 4% (inactive) | 24.1% (inactive) | -6.9% (inactive) | 98.2% (inactive) | -0.01 (inactive) | 3% (inactive) | 0% (inactive)
CC(=O)O[C@]1(C(C)=O)CC[C@H]2[C@@H]3C=C(Cl)C4=CC(=O)CC[C@]4(C)[C@H]3CC[C@@]21C | 99.3% (inactive) | 89.7% (inactive) | 102% (inactive) | 84.3% (inactive) | 97.2% (inactive) | 48.7 | 201% (inactive) | -20.8% (inactive) | 108% (inactive) | -1% (inactive) | -12.8% (inactive) | -0.6% (inactive) | 105% (inactive) | -0.12 (inactive) | 9% (inactive) | -9.89% (inactive)
CCOC(=O)c1ccccc1NC(=O)c1ccc(F)cc1 | 101% (inactive) | 108% (inactive) | 103% (inactive) | 92.3% (inactive) | 91.8% (inactive) | 60.4 | 102% (inactive) | 10.9% (inactive) | 100% (inactive) | 3% (inactive) | 6.01% (inactive) | -5.23% (inactive) | 98.8% (inactive) | 0.37 (inactive) | 13% (inactive) | -13.1% (inactive)
COC(=O)CN1CC(=O)N(c2ccccc2)C1=S | 101% (inactive) | 106% (inactive) | 97.9% (inactive) | 100% (inactive) | 95.8% (inactive) | 59.2 | 171% (inactive) | 6.29% (inactive) | 97.2% (inactive) | 1% (inactive) | 9.42% (inactive) | 4.12% (inactive) | 106% (inactive) | 0.22 (inactive) | -19% (inactive) | 6.26% (inactive)
CC(C)NCC(O)COc1ccc(CC(N)=O)cc1 (stereo not given) | 99.2% (inactive) | 100% (inactive) | 105% (inactive) | 97.3% (inactive) | 99.1% (inactive) | 61.8 | 127% (inactive) | -2.53% (inactive) | 82.7% (inactive) | 2% (inactive) | -8.74% (inactive) | 0.46% (inactive) | 101% (inactive) | -0.39 (inactive) | 6% (inactive) | -2.69% (inactive)
Cc1ccc2[nH]c3c(c2c1)CN(C)CC3 | 102% (inactive) | 107% (inactive) | 97.9% (inactive) | 97.4% (inactive) | 100% (inactive) | 63.4 | 188% (inactive) | 9.09% (inactive) | 99.8% (inactive) | 5% (inactive) | 15.9% (inactive) | -3.83% (inactive) | 105% (inactive) | -0.09 (inactive) | 12% (inactive) | -8.27% (inactive)
Clc1ccccc1CN1CCc2sccc2C1 | 100% (inactive) | 104% (inactive) | 99.6% (inactive) | 118% (inactive) | 119% (inactive) | 64.6 | 233% (inactive) | 6.55% (inactive) | 87.2% (inactive) | -1% (inactive) | 59.3% (active) | 0.39% (inactive) | 102% (inactive) | 0 (inactive) | 0% (inactive) | -4.99% (inactive)
CCN(CC)C1=C(Cl)C(=O)C(Cl)C12OCCO2 (stereo not given) | 100% (inactive) | 104% (inactive) | 88.1% (inactive) | 100% (inactive) | 89.2% (inactive) | 61.5 | 160% (inactive) | 6.29% (inactive) | 94.6% (inactive) | -5% (inactive) | 49.7% (inactive) | 1.58% (inactive) | 95.6% (inactive) | 0.9 (active) | 10% (inactive) | 6.26% (inactive)
CN1C(=O)C(O)(CC(=O)/C=C/C=C/c2ccccc2)c2ccccc21 (stereo not given) | 104% (inactive) | 98.9% (inactive) | 104% (inactive) | 94.3% (inactive) | 98.1% (inactive) | 54.8 | 153% (inactive) | -0.24% (inactive) | 102% (inactive) | 2% (inactive) | -6.66% (inactive) | 0.35% (inactive) | 99% (inactive) | 0.06 (inactive) | 5% (inactive) | -18% (inactive)
C/C(=N/N1CCN(Cc2cccc3ccccc23)CC1)c1cccnc1 | 101% (inactive) | 102% (inactive) | 98.8% (inactive) | 99.4% (inactive) | 96.6% (inactive) | 58.2 | 182% (inactive) | -1.17% (inactive) | 102% (inactive) | 1% (inactive) | 6.25% (inactive) | -3.49% (inactive) | 100% (inactive) | 0.25 (inactive) | 5% (inactive) | 9.49% (inactive)
O=C(c1ccc(F)cc1)[C@@H]1[C@@H](C(=O)c2ccccc2)[C@@]2(C(=O)Nc3ccccc32)[C@H]2c3ccccc3C=CN12 | 102% (inactive) | 93.8% (inactive) | 106% (inactive) | 102% (inactive) | 102% (inactive) | 43.2 | 172% (inactive) | -183% (inactive) | 121% (inactive) | -3% (inactive) | -24.7% (inactive) | 2.83% (inactive) | 100% (inactive) | 0.03 (inactive) | 3% (inactive) | -19.6% (inactive)
Clc1ccc(OCCCN2CCCCC2)c(Br)c1 | 105% (inactive) | 95.9% (inactive) | 112% (inactive) | 88.3% (inactive) | 98.7% (inactive) | 57.1 | 202% (inactive) | 4.42% (inactive) | 88.5% (inactive) | -2% (inactive) | -6.22% (inactive) | 0.07% (inactive) | 103% (inactive) | -0.35 (inactive) | 7% (inactive) | 0% (inactive)
COC1(C)CC2C(CC1OC(=O)c1cc([N+](=O)[O-])cc([N+](=O)[O-])c1)C2(C)C (stereo not given) | 104% (inactive) | 99.9% (inactive) | 106% (inactive) | 178% (active) | 74.2% (inactive) | 52.4 | 222% (inactive) | -3.97% (inactive) | 114% (inactive) | 5% (inactive) | -6.29% (inactive) | 3.54% (inactive) | 99.3% (inactive) | -0.35 (inactive) | 9% (inactive) | -18% (inactive)
CCOc1ccc(NC(=O)N[C@@H](CCSC)C(=O)OC)cc1 | 105% (inactive) | 106% (inactive) | 104% (inactive) | 96.4% (inactive) | 105% (inactive) | 52.6 | 164% (inactive) | 5.36% (inactive) | 117% (inactive) | 1% (inactive) | 5.32% (inactive) | 4.65% (inactive) | 98.5% (inactive) | -0.47 (inactive) | 6% (inactive) | 9.49% (inactive)
